In the library only some 2.1% were active in any assay of this set; here they are far more common.
D2 ag-1 = agonists of human D2 dopamine receptor; P14416; HEK293 T-REx D2 cells, calcium flux agonist mode; activation, % at 2 µM; actives 0.53% (n = 340,000);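 active = activation over 3 SD above normal in the single-dose calcium agonist read, cut at about 30% in these data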; note: 0% is about no effect
Target sequence (P14416 whole entry, looked up): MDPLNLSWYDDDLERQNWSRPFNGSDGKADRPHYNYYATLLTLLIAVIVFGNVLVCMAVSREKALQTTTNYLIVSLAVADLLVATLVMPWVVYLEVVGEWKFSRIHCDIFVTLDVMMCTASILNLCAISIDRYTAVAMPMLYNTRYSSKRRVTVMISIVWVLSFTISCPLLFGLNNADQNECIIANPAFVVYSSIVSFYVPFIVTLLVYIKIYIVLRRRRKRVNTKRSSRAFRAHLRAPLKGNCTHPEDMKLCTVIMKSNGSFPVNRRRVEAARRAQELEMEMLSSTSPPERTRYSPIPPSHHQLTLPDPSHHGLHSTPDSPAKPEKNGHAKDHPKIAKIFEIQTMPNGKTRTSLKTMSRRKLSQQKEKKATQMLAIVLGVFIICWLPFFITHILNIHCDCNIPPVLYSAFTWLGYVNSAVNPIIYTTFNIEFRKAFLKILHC
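Calcium-flux readout, 1 cycle/sec over 180 s following compound pin transfer, in inducible HEK293 Trex D2 cells (force-coupled); dopamine controls included. Positive calcium responses during this window marked compounds as potential agonists.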
D2 antagonist = antagonizes the human D2 dopamine receptor. P14416. HEK293 TREx D2 cells, calcium flux, dopamine EC80. inhibition, % at 10 µM. actives 2% (n = 340,000); in the data active = inhibition above about 30%; inactive = below that, where a call was filed; note: 0% is about no effect
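Read-out: kinetic calcium fluorescence (1 cycle/s) in inducible HEK293 T-REx D2 cells after an EC80 dopamine addition that followed 180 s compound preincubation. Loss of the dopamine response indicates antagonism.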
D2 PAM-1 = positive allosteric modulators of human D2 dopamine receptor; P14416; DiscoveRx D2 beta-arrestin cells, luminescence, 90 min; 100% = 57 uM dopamine signal; potentiation, % (concentration not given with the values); actives 0.23% (n = 360,000); in the data active = potentiation above about 50%; inconclusive = mostly about 30% to 49%
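PathHunter D2 cells, attached overnight at 37 deg C, received compound in DMSO plus dopamine at EC20 (50 nM final) for 90 min at 37 deg C. Beta-arrestin recruitment was read as luminescence after 1 h with detection reagent at ambient temperature.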
LDHA inh = LDHA (human) enzyme inhibition; actives 0.15% (n = 480,000); P00338; purified LDHA, NADH/diaphorase-resazurin fluorescence; active compounds read low; activity change, % (values are at about 110 or 230 µM); in the data active = activity change below about -30%; inconclusive = mostly about -25% to -30%;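 note: plate controls were DMSO wells for no effect and wells without enzyme for full effect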
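Human LDH5 (2 nM) was incubated with 0.06 mM NADH and 0.2 mM pyruvate for 5 min at room temperature in Tris pH 7.4. Remaining NADH was coupled through diaphorase/resazurin, and resorufin fluorescence was read at 0 and 20 min.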
D2 ag-2 = agonists of human D2 dopamine receptor (beta-arrestin). P14416. DiscoveRx PathHunter D2 beta-arrestin, luminescence, 90 min; 100% = 57 uM dopamine signal. activation, % (no concentration beside the values). actives 0.084% (n = 360,000). AID 624465; in the data active = activation above about 40%; inconclusive = between about 15% and that limit
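Agonist mode: compounds alone added to overnight-plated D2 PathHunter cells for 90 min at 37 C, with 57 uM final dopamine (EC100) defining full response. Beta-arrestin recruitment detected by chemiluminescent reagent, read after 1 h at ambient temperature.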
D2 PAM-2 = positive allosteric modulators of human D2 dopamine receptor | P14416 | HEK293 T-REx D2, calcium flux, EC20 dopamine potentiation | potentiation, % at 10 µM | actives 0.34% (n = 340,000) | AID 485347;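 active = potentiation over 3 SD above the plate norm, cut at about 30% in these data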; note: 0% is about no effect
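Cells plated with tetracycline inducer and held overnight at 30 C; calcium dye loaded 30–90 min at room temperature; baseline taken, compound added and read 180 s; EC20 dopamine then added and read 180 s.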
D3 ag = activates human D3 dopamine receptor beta-arrestin recruitment | DiscoveRx D3 beta-arrestin cells, luminescence, 90 min | actives 4% (n = 2,300) | Potency, µM (highest dose often 76.9 µM), for inactives: at the top dose activation, hits mostly activators | shares compounds with D2 ag-1;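 note: potency is the fitted concentration of half-maximal effect; 100% = dopamine control response; nearly all actives have a fitted effect of over 70% in size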
D2 ag-3 = activates human D2 dopamine receptor in D3 counterscreen; shares compounds with D2 ag-1; DiscoveRx PathHunter D2 beta-arrestin, luminescence, 90 min; response scale: percent relative to full dopamine signal; Potency, µM (titrated, usually from 76.9 µM), for inactives: at the highest dose activation, usual class: activators; actives 5.9% (n = 2,300); AID 720507; note: potency is the fitted concentration of half-maximal effect; % of control where 0% means no effect; nearly all actives have a fitted effect of over 70% in size
Starred values were filed as active, the others as inactive; ? = inconclusive; · = no result shown. Unless noted, calls come from the whole dose curve; as a rule, active = well fitted activation curve with a large enough effect; inconclusive = small, poorly fitted or top-dose-only effect; inactive = flat fitted curve, though single readings scatter.

SMILES	D2 ag-1	D2 antagonist	D2 PAM-1	LDHA inh	D2 ag-2	D2 PAM-2	D3 ag	D2 ag-3
O=C(O)C1CCCN1S(=O)(=O)c1cccc2nsnc12 (stereo not drawn)	44.8*	-6.0	-2.3	-3.1	0.4	-11.9	-9.8%	-1.8%
CC1(c2ccccc2)NC(=O)N(CC(=O)Nc2ccc(S(=O)(=O)Nc3ncccn3)cc2)C1=O (stereo not drawn)	53.2*	50.0*	8.5	-8.3	1.9	-11.8	-2.0%	-2.2%
O=C(CCNC(=O)c1ccc(Cl)cc1)NCCCN1CCOCC1	-0.2	-18.4	-1.3	-0.6	-2.9	-9.5	-5.8%	-5.5%
O=C(NCc1ccco1)c1sc(=S)n2c1[nH]c(=O)c1ccccc12	9.7	5.7	-8.3	-13.6	-4.2	4.3	-14.5%	-8.3%
COc1ccccc1N1CCN(CC(O)COc2ccc(S(=O)(=O)N3CCOCC3)cc2)CC1 (stereo not drawn)	71.3*	92.3*	-19.2	-3.1	?	-16.9	-6.4%	?
O=C(O)/C=C/C(=O)NCCc1ccccc1	77.9*	60.9*	-8.9	-6.8	7.1	-20.7	-3.0%	4.6%
COc1cc(OC)cc(C(=O)N2CCC(N3CCN(c4ccccc4)CC3)CC2)c1	43.1*	37.1*	-26.7	-18.5	3.9	-15.3	26.8%	23.0%
Fc1ccc(CN2CCN(c3ncccn3)CC2)cc1	79.4*	83.7*	24.8	-14.9	46.7*	-19.5	-4.6%	?
CCCCN(C)C(=O)Cn1c(=O)c(S(=O)(=O)c2ccccc2)cc2ccccc21	·	·	·	-21.5	·	·	·	·
CC(=O)Nc1ccc(NC(=O)c2cc(-c3ccccn3)nc3ccccc23)cc1	·	·	·	-5.1	·	·	·	·
CCCCc1c(C)[nH]c2c(C)cccc2c1=S	·	·	·	7.1	·	·	·	·
Cc1cc(C)c(NC(=O)Cn2cnc3c(oc4ccccc43)c2=O)c(C)c1	-0.1	15.6	-5.8	-3.9	4.9	-8.0	-1.4%	-1.4%
CCCCCNc1c2c(nc3ccccc13)CC(C)(C)CC2=O	·	·	·	8.3	·	·	·	·
COc1ccc(C)cc1NC(=O)CN1CCN(c2ccccc2F)CC1	0.4	-9.4	-13.7	0.8	-0.2	-25.0	·	·
CCc1nnc(NC(=O)c2ccc3c(=O)n4c(nc3c2)CCCCC4)s1	5.8	-3.8	2.3	-5.4	-0.6	1.0	-10.1%	-3.8%
CCCN1CCc2c(sc(NC(=S)NC(=O)c3ccccc3)c2C#N)C1	76.9*	77.6*	17.5	3.3	14.1	-14.8	7.1%	12.9%
Cc1ccc2[nH]c3c(c2c1)CN(C(=O)CN1CCN(c2ccccn2)CC1)CC3	30.8*	7.6	2.8	19.9	8.7	-9.3	26.4%	18.1%
C=CCC1NCCc2c(Br)cccc21 (stereo not drawn)	47.1*	29.2	-11.2	-5.0	3.6	-16.4	-14.9%	-0.1%
CCOC(=O)c1c(N)n(-c2ccc(CC)cc2)c2nc3ccccc3nc12	-2.0	·	·	5.3	·	1.1	·	·
CCOC(=O)C1=C(CSc2nc(CC)c(C)cc2C#N)OC(N)=C(C#N)C1c1ccc(OC)cc1 (stereo not drawn)	2.8	13.3	2.0	4.9	-1.6	-1.3	9.8%	1.7%
CCN1CCCC1CNC(=O)c1cc(N)ccc1OC (stereo not drawn)	·	·	-22.2	-16.3	-3.1	·	·	·
CCN(CC)CCCN=C1N[C@@H](c2ccccc2)C(C(=O)OC)=C(C)N1CC	76.7*	12.2	-6.1	-15.1	-1.7	-25.3	-2.8%	-2.9%
N#C/C(=C/c1cc2ccccc2o1)c1nc2ccccc2[nH]1	·	·	·	8.6	·	·	·	·
O=C(CN1C(=O)c2ccccc2C1=O)Nc1cnc2ccccc2c1	·	·	·	4.6	·	·	·	·
O=C(c1ccc(Cl)cc1)N1CCN(c2cccc3[nH]ccc23)CC1	5.9	8.6	-5.8	14.7	-4.2	1.8	·	·
SMILES	D2 ag-1	D2 antagonist	D2 PAM-1	LDHA inh	D2 ag-2	D2 PAM-2	D3 ag	D2 ag-3
Cn1c(=O)c2c(nc(NCCc3ccccc3)n2CC(O)CO)n(C)c1=O (stereo not drawn)	·	·	·	5.1	·	·	·	·
COc1cccc(C(=O)N2CCN(C3CCCCC3)CC2)c1	0.4	2.4	-6.9	-23.1	-0.5	1.4	·	·
CCCNC(=O)c1ccc2c(=O)c(O)c(-c3ccc(F)cc3)[nH]c2c1	·	·	1.0	10.1	1.8	·	·	·
COC(=O)c1nc2n(n1)C(c1ccc(C)cc1)C(C(=O)Nc1ccc(Cl)cc1)=C(C)N2 (stereo not drawn)	·	·	·	2.5	·	·	·	·
COc1ccc(O)c(-c2nc(N)nc(N)n2)c1	0.3	-10.6	-4.9	-5.9	-0.9	13.9	-3.6%	-3.9%
CC1=C(C)C(=O)N(c2ccccn2)C1=O	1.0	3.6	-0.2	4.2	0.8	10.4	·	·
CCOc1ccc(C=NCC(O)c2ccccc2)cc1 (stereo not drawn)	20.8	12.9	-7.3	-3.5	3.0	-2.3	-3.8%	1.3%
Fc1ccc(F)c(CN2CCN(c3ncccn3)CC2)c1	63.7*	78.7*	63.9*	-7.3	78.3*	-21.6	?	3.16µM*
CN1CCN(CCC(=O)N/N=C/c2ccccc2F)CC1	0.4	2.2	-0.4	-11.0	-1.5	-8.0	·	·
COc1cc(C(=O)OCc2ccc(C)cc2)cc(NC(=O)c2cccs2)c1OC	6.0	37.6*	8.7	-8.9	-4.6	19.7	-6.0%	21.7%
O=C(c1nc2nc(-c3cccs3)cc(C(F)(F)F)n2n1)N1CCN(Cc2ccccc2)CC1	65.2*	4.7	19.4	0.5	-1.0	-10.7	-7.2%	1.2%
c1cnc(N2CCN(Cc3ccc4c(c3)OCO4)CC2)cn1	80.2*	89.9*	?	-1.5	43.8*	-23.0	?	?
CCCC(=NCCc1c(C)[nH]c2ccccc12)C1=C(O)CC(c2ccccc2)CC1=O (stereo not drawn)	24.7	-7.2	-7.4	3.2	-8.3	-6.1	·	·
CCCCN1CC(=O)N2[C@H]3c4ccc(OC)cc4OC[C@@H]3[C@H](C(=O)OCC)[C@]2(C)C1=O	-0.7	-14.8	-0.7	0.1	0.7	3.2	-2.2%	-0.9%
Cc1ccc2[nH]c3c(c2c1)CN(C(=O)CN1CCSCC1)CC3	-2.6	-13.5	·	·	·	-3.9	·	·

Compound activity (PubChem)
